Screening results: PubChem BioAssay, several laboratories
PfHsp90 set2 – inhibits growth of yeast expressing Plasmodium falciparum Hsp90; 310,000 compounds, 0.32% hits; inhibition, % at 9.4 µM; S. cerevisiae expressing PfHsp90, BacTiter-Glo ATP, 48 h; yeast lacking PDR1 and PDR3 efflux regulators;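 active means every replicate shows inhibition above about 80%, whatever the replicate mean, limit read from the data; inconclusive means mean inhibition reaches the set limit but some replicate falls short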;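 further: 0% = DMSO neutral controls and 100% = 20 µM radicicol positive controls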
SKKanGAS inh – inhibitors of SKKanGAS S. pyogenes growth in kanamycin (SK-promoter or general growth effect) | 300,000 compounds, 1.3% hits | inhibition, % at 7.5 µM | BacTiter-Glo, 6 h | AID 1662;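 active means mean replicate score, as percent of positive control median, at least 50; inconclusive means mean below 50 but one replicate at or above 50; inactive means mean and every replicate below 50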;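 further: strain carries kanamycin resistance gene driven by streptokinase promoter and grows in 40 µg/ml kanamycin; loss of luminescence reflects streptokinase promoter inhibition or plain growth inhibition; 0% = median of DMSO wells and 100% = positive control at its reference dose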
V-ATPase pHluor – alters yeast V-ATPase proton transport. S. cerevisiae, pHLuorin cytosolic pH fluorescence. response, % at 10 µM. 350,000 compounds, 0.37% hits; in the data active means response mostly above about 7.3%, no sharp cut-off; inactive means mostly below about 5.4%; further: actives read high
tim10-1 inh – inhibits growth of tim10-1 mutant yeast | S. cerevisiae tim10-1 ts strain growth, BacTiter-Glo, 24 h | inhibition, % at 20 µM | 330,000 compounds, 2.2% hits | AID 463190;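 active means inhibition of at least 40%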;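 further: mutant grown at 25 °C; 0% = DMSO wells with yeast and 100% = wells holding no yeast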
tim23-1 inh – tim23-1 yeast growth inhibition; S. cerevisiae tim23-1 growth, BacTiter-Glo luminescence, 24 h; 330,000 compounds, 1.3% hits; inhibition, % at 20 µM;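 active means growth inhibition of the mutant yeast at or above 50%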;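 further: temperature-sensitive mutant grown at 25 °C; plate controls were DMSO-treated mutant yeast for no effect and medium wells lacking yeast for full effect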
TIM10 inh – inhibits growth of TIM10 yeast strain; AID 463195; 330,000 compounds, 1.4% hits; inhibition, % at 10 µM; S. cerevisiae TIM10 strain growth, BacTiter-Glo luminescence, 24 h;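 active means inhibition of 40% or more at the single tested concentration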;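 further: wild-type TIM10 isogenic control strain grown at permissive 25 °C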
Starred values were filed as active, the others as inactive; ? = inconclusive; nt = no result shown. In the library only some 4.6% were active in any assay of this set; here they are far more common.

SMILES | PfHsp90 set2 | SKKanGAS inh | V-ATPase pHluor | tim10-1 inh | tim23-1 inh | TIM10 inh
Cc1ccc(S(=O)(=O)N2C[C@H]3C(=O)C[C@@H](c4ccc(Cl)cc4)N(S(=O)(=O)c4ccccc4C)[C@H]3C[C@H]2c2ccc(Cl)cc2)cc1 | nt | nt | 4 | nt | nt | nt
CCCn1c(=O)c(C(=O)NNC(=O)c2ccccc2Cl)c(O)c2ccccc21 | 9 | 86* | -3 | -43 | 37 | 16
CC(C)CSC1=NSC2=NC(=O)/C(=C\c3coc4ccccc4c3=O)C(=N)N12 | 0 | 61* | -6 | 36 | 24 | 24
Cc1ccc(NC(=O)CSc2nc3[nH]ncc3c(=O)[nH]2)c(C)c1 | -9 | -4 | 0 | 9 | 17 | -3
O=C(CCn1cnc(-c2ccccc2)c1-c1ccccc1)N/N=C/c1ccccc1O | -3 | 76* | -1 | 39 | 17 | 22
c1ccc2c(c1)CCN(Cc1nnnn1Cc1ccc3c(c1)OCO3)C2 | -6 | 4 | 2 | 30 | 48 | 9
CCC1CSC(=Nc2ccc(C)cc2)N1C(=O)CN1C(=O)NC2(CCCC2)C1=O (stereo not drawn) | 3 | -2 | -1 | 23 | 29 | 17
COc1cc(SC)ccc1C(=O)Nc1ccc2ncccc2c1 | -2 | 31 | 0 | -42 | 47 | 1
CCC(C)Sc1cccc(-c2nc3ccc(C)cn3c2NC2CCCCC2)c1 (stereo not drawn) | 10 | 5 | 2 | 16 | 28 | 11
COc1cc([N+](=O)[O-])cc(/C=N/NC(=O)c2ccc(C)nc2)c1O | -6 | 82* | -1 | 31 | -10 | -7
O=C(c1ccc(Cl)c(Cl)c1)N1CCC(=O)N(C(COCc2ccc(Cl)cc2)Cc2ccccc2)CC1 (stereo not drawn) | -64 | 51* | -1 | 28 | 27 | 14
CCc1ccc(CN(C)Cc2nc(-c3cccc(Cl)c3)no2)nc1 | -29 | 62* | -1 | 25 | 28 | 14
CCOC(=O)N1CCN(CC(O)COc2ccc3c(c2)CCC3)CC1 (stereo not drawn) | -6 | 2 | -4 | 5 | -4 | 5
COCCNc1nnc(SCC(=O)NNC(=O)c2ccc([N+](=O)[O-])cc2)s1 | -1 | -6 | 4 | 11 | 3 | 0
Cc1ccc2c(c1)C(=O)C(=O)N2CCCOc1ccccc1C | -13 | -12 | 2 | 10 | 22 | 18
Cc1cc(C(=O)N/N=C/c2cc(N=Nc3ccccc3)ccc2O)n[nH]1 | -18 | 88* | -2 | nt | nt | nt
COc1cc(C(=O)OCC(=O)Nc2ccccc2)cc2c1OCCO2 | nt | nt | 1 | nt | nt | nt
CC(C)(C)c1ccccc1OCCCCCn1ccnc1 | 32 | 63* | -1 | 18 | 22 | 13
NS(=O)(=O)c1ccc(CNC(=O)c2sccc2-c2ccccc2)cc1 | -37 | 4 | 3 | 5 | 12 | 2
COc1ccc(-c2cc([C@H]3[C@@H]4C=CCC[C@@]4(C)C(=O)N3Cc3ccccc3)ccc2F)cc1 | -23 | 41 | 0 | 29 | 21 | 10
Cc1ccc(NC(=O)COc2cccc3c2OC(C)(C)C3)c(O)c1 | -30 | nt | 4 | 3 | 34 | 5
O=C(CSc1ccc(F)cc1)Nc1ccc2c(c1)C(=O)NC2=O | 11 | -1 | -4 | 2 | 13 | 3
Cn1cnnc1SCc1ccc(C(=O)N=Nc2c(O)n(Cc3ccc(Cl)cc3)c3ccccc23)cc1 | -1 | 57* | 4 | 18 | 28 | 16
Cc1cnc(NC(=O)c2cc3c(C)nn(-c4ccccc4)c3s2)s1 | nt | 107* | 0 | 21 | -7 | -7
CCOC(=O)C1=C(C)n2c(s/c(=C/c3cccc([N+](=O)[O-])c3)c2=O)=NC1c1ccc(O)c(OC)c1 (stereo not drawn) | -5 | 67* | 1 | 39 | 43 | 29
SMILES | PfHsp90 set2 | SKKanGAS inh | V-ATPase pHluor | tim10-1 inh | tim23-1 inh | TIM10 inh
Cc1cnc(NC(=O)c2c(O)c3cccc4c3n(c2=O)CCC4)s1 | nt | -4 | nt | nt | nt | nt
O=C(Nc1nnc(C2=COCCO2)o1)c1ccc(F)cc1 | -2 | 24 | 0 | 10 | 10 | 2
O=C(CCCN1C(=O)/C(=C\c2cccs2)SC1=S)Nc1cc([N+](=O)[O-])ccc1O | 2 | 73* | 3 | -9 | 3 | -16
C#CCOCCOCCOCCNc1nc(N2CCN(C(=O)[C@H]([C@@H](C)CC)n3cc(CCCN=C(N)N)nn3)CC2)nc(N2CCN(C(=O)[C@H]([C@@H](C)CC)n3cc(CCC(=O)O)nn3)CC2)n1 | 12 | nt | 7 | nt | nt | nt
Cc1ccc(-c2cc3nc(-c4ccc(Br)cc4)cc(N)n3n2)cc1 | -3 | 75* | -3 | -2 | -3 | 18
Cc1sc2nc(-c3ccccn3)[nH]c(=O)c2c1-c1ccccc1 | -22 | 80* | 1 | 3 | 11 | 7
CC(C)(C)OC(=O)N1CCC(c2cc(=O)n3[nH]cc(C(=O)Nc4ccc(F)c(Cl)c4)c3n2)CC1 | -25 | 68* | 2 | 7 | 13 | 12
O=C(CCN1C(=O)/C(=C/c2ccccc2Cl)SC1=S)NNC(=O)c1cccnc1 | -15 | 7 | 2 | -1 | 25 | 2
CN1CCN(S(=O)(=O)c2ccc(NC(=O)c3ccccc3F)cc2)CC1 | 10 | -1 | -1 | -12 | -10 | 0
Nc1nc(SCc2ccc(F)cc2)ns1 | nt | 3 | 24* | -1 | -2 | -27
CSCc1ccc(C(=O)NCC(c2cccs2)N2CCOCC2)cc1 (stereo not drawn) | nt | -3 | 6 | -11 | -5 | -9
O=C(COC(=O)/C=C/c1ccccc1F)Nc1nnc(-c2ccccc2)o1 | nt | 68* | 5 | -4 | 4 | -7
O=C1/C(=N\S(=O)(=O)c2cccs2)C([n+]2ccc(CCCc3ccccc3)cc2)=C([O-])c2ccccc21 | nt | 110* | 0 | 7 | 10 | 0
O=C(COc1ccc(Cl)cc1)Nc1nnc(-c2ccc3c(c2)CCCC3)o1 | -38 | 97* | -4 | -12 | 4 | -8
COc1ccc(NC(=O)C(=O)NNC(=O)C(C)Oc2ccc(Cl)cc2Cl)cc1 (stereo not drawn) | -8 | 71* | -1 | -28 | -19 | -31
N=C1/C(=C/c2coc3ccccc3c2=O)C(=O)N=C2SC(c3ccco3)=NN12 | nt | 25 | 5 | -6 | 11 | 4
CCn1cc(C(=O)O)c(=O)c2cc(F)c(N/N=C/c3ccccc3[N+](=O)[O-])cc21 | -8 | 79* | 3 | 12 | -24 | 2
Cc1cc(C)n(-c2nc(SCC(=O)O)c3c4c(sc3n2)COC(C)(C)C4)n1 | 32 | 70* | -3 | 13 | 4 | 8
Cc1onc(-c2ccccc2Cl)c1C(=O)OCC(=O)N1CCN(c2ccccc2)CC1 | -7 | 48 | -5 | 7 | 17 | 3
CN(c1cccc(Cl)c1)S(=O)(=O)c1cccc(C(=O)Nc2nc3ccccc3[nH]2)c1 | 16 | 90* | 6 | 39 | 48 | 27
O=c1c2ccccc2cnn1-c1ccc2ccccc2c1 | nt | 1 | 4 | 21 | 40 | 9
Cc1ccc(N=Nc2ccc3ccccc3c2O)cc1 | 3 | 7 | 0 | 29 | 30 | 18
CCC1(c2ccccc2)NC(=O)N(CC(=O)NCc2ccc(C)cc2)C1=O (stereo not drawn) | -1 | 1 | 4 | 4 | -4 | 3
O=C(NC(=S)Nc1ccc(-c2nc3ncccc3o2)cc1)c1ccccc1F | 1 | 52* | 3 | 1 | -2 | -3
OC(Cn1cncn1)(c1ccccc1)c1ccccc1 | 92* | 0 | 6 | -21 | 27 | 0
Cn1c(CSc2nc3ccccc3s2)n[nH]c1=S | 2 | -5 | 1 | 35 | 17 | 23
COc1ccc(C(=O)CSc2[nH]c(=O)cc(C(F)(F)F)c2C#N)cc1 | -21 | 66* | 0 | 1 | 11 | -23
Cc1ccc(CNc2nc(Cl)c(C#N)s2)cc1 | -4 | 4 | 15* | 16 | 0 | 0
CC1C/C(=N/Nc2nc3ccccc3[nH]2)CC(C)(C)C1 (stereo not drawn) | -9 | 60* | 1 | 38 | 6 | 27
